Source: PubChem BioAssay AID1345082 (National Center for Advancing Translational Sciences (NCATS), 2018)
Hit rate of the full screen: of about 94,000 compounds, about 4,000 (4.3%) were called active. Inconclusive results (about 29%) are left out. The list comes from a sample in which actives are over-represented; it also holds similar structures and randomly drawn compounds. A number with no mark means an inactive call. Calls follow the shape of the dose curve; as a rule, active = well fitted inhibition curve with a large enough effect; inconclusive = small, poorly fitted or top-dose-only effect; inactive = no such curve, though single readings can be large or run the other way.

Experiment: Cytotoxic Profiling in NIH 3T3 Cell Line of Diverse Libraries Using Quantitative High-Throughput Screening; also: nearly all actives have a fitted effect of over 55% in size
Details: NIH 3T3 viability, CellTiter-Glo ATP luminescence, 48-72 h; series mostly up to 96.7 µM; activity change, negative = cytotoxicity: at the top concentration
Procedure, shortened: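 NIH 3T3 cells at 400 cells/well received 23 nL of compound by pintool and were incubated 48 or 72 h at 37 °C. Viability was read as ATP-coupled CellTiter-Glo luminescence.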
% is scaled to controls: 0 for no effect and ±100 for the full control effect; potency is read from the fitted curve at half-maximal effect.

SMILES	activity change, negative = cytotoxicity	Potency	outcome
Clc1ccc(-c2nnc3n2CCN(Cc2cccc4ccccc24)C3)cc1	-1.44%		
Cc1noc(C)c1-c1nccc2c(=O)cc(N3CCOCC3)oc12		100 µM (active)	
N[C@@H](Cc1cnc[nH]1)C(=O)N1CCC(c2cc(N3CCCC3)ncn2)CC1	-4.08%		
COc1cccc(C(=O)N2CCC(Cc3nc(-c4cnccn4)no3)CC2)c1	-14.6%		
O=C(c1ccoc1)N1CCCC(c2nc(CCOCC3CCCC3)no2)C1 (stereo not drawn)	-12.7%		
COCC(=O)N[C@@H](Cn1ccc(=O)[nH]c1=O)C(=O)O	1.85% [at 230 µM]		
O=C(NC1CC1)C1CCCN(c2nc3ncccc3o2)C1 (stereo not drawn)	-5.51% [at 138 µM]		
COc1ccccc1CN(C(=O)c1cccc(-c2noc(C)n2)c1)C1CC1			inactive
COCCCNC(=O)c1ccc2oc(-c3ccc(OC)nc3)nc2c1	-22% [at 138 µM]		
O=C(c1ccc(F)c(F)c1)N1CCC([C@@H]2CNC[C@H]2CO)CC1	-0.844%		
CCn1cc(Cl)c(C(=O)N2CCCn3cc(-c4ccccc4)nc32)n1	-11.8%		
N#Cc1cccc(CN2CCCN(S(=O)(=O)c3ccccc3)CCC(=O)NCC2)c1	-29.7%		
Cc1nc(N2CCC(NC(=O)c3ccc4c(c3)OCO4)CC2)cc(C(F)(F)F)n1	-41.1%		
COc1cccc(-c2ccc(C(=O)N3CCC(NC(=O)Cc4ccc(F)cc4)CC3)cc2)c1		39.8 µM (active)	
O=C(NC1CCC(n2cc(C(=O)N3CCCC3)nn2)CC1)C(c1ccccc1)C1CCCC1 (stereo not drawn)	-0.0895%		
CC1=C[C@@H](CC#N)[C@H](C(C)C)C[C@H]1CC(=O)N1CCN(C)CC1	-19.7% [at 174 µM]		
O=C(NC1CCCCC1)N1CCCC(Cn2c(C3CC3)nc3cccnc32)C1 (stereo not drawn)	-7.77%		
N[C@@H]1CC[C@H](C(=O)N2CCN(CCCOc3ccc(F)cc3)CC2)C1	-28%		
CCN1C(=O)CCN(C(=O)NCCCOC)CC12CCOCC2	2.65%		
CCC(CC)C(=O)NC1CCN(c2cnn(CCOC)c(=O)c2)CC1	-18.5%		
CC#CCn1cc2c3c(cccc31)[C@H](CC(C)C)N[C@H](C(=O)NCc1ccccc1OC)C2		31.6 µM (active)	
O=c1cc(-c2cccnc2)oc2c(-c3cccc(CO)c3)nccc12		31.6 µM (active)	
COc1ccc(C(=O)NC[C@@H]2C=C(C)[C@H](Cc3nnc(-c4cncn4C)o3)C[C@H]2C(C)C)cc1		25.1 µM (active)	
COc1ccc(CNC(=O)C[C@@H]2CCNC[C@@H]2Cc2cc(-c3ccc(C(C)(C)C)cc3)on2)cc1OC		25.1 µM (active)	
CNC(=O)c1cc(C2CC2)nc2onc(C3CCCN(C(=O)OC)C3)c12 (stereo not drawn)	-20.4%		

SMILES	activity change, negative = cytotoxicity	Potency	outcome
O=C(c1cn[nH]c1)N1CC2(CN(Cc3cccc(Cl)c3)CC2COc2ccccc2)C1 (stereo not drawn)		79.4 µM (active)	
CC(=O)N1CCC(N2CCC[C@H]2c2nc(-c3ccc(-c4cncnc4)nc3)no2)CC1	-21.4% [at 138 µM]		
Cc1cc2nc3n(c(=O)c2n1CC(=O)Nc1cccc(C(F)(F)F)c1)CCCC3	-24.2%		
CCc1noc(-c2cn(C3CCN(C(=O)c4ccc(Cl)cc4)C3)nn2)n1 (stereo not drawn)	-37.5%		
O=C(c1ccc(C(F)(F)F)cc1)N1CCCC2(CC(c3ccccn3)=NO2)C1 (stereo not drawn)	-7.84%		
O=C1NCc2ccccc2CC12CCN(Cc1ccc(CO)o1)C2 (stereo not drawn)	-2.07%		
O=C1NCCN(Cc2ccccc2)C1CC(=O)N1CCN(c2ccccc2)CC1 (stereo not drawn)	-1.32%		
Cc1ccc(Nc2ccnc(N3CCCC3C(=O)N3CCC(Cc4ccccc4)CC3)n2)cc1 (stereo not drawn)		20 µM (active)	
CCN1C(=O)COC[C@@H]1C(O)c1ccc(NC(=O)Cc2ccc(OC)cc2)cc1 (stereo partly drawn)			inactive [at 174 µM]
CCn1c(C2CCCN(C(=O)c3ccc(C(C)(C)C)cc3)C2)nn(C)c1=O (stereo not drawn)	-23.2%		
O=C(NCCOc1ccccc1)c1nc2c(o1)CCN(CC1CCCCC1)CC2		79.4 µM (active)	
O=C(NCc1ccc2c(c1)OCO2)C1CCCN(Cc2cccc(-c3cccs3)c2)C1 (stereo not drawn)		31.6 µM (active)	
Cc1cccc(OCCc2noc(C3CCCN3C(=O)c3ccnn3C)n2)c1 (stereo not drawn)	-15.3%		
CN(C)CCNC(=O)c1nc2nc(-c3ccccc3)c(-c3cccc(F)c3)cc2n1C		25.1 µM (active)	
O=C(c1ccccc1Cl)N1CCC(c2nc(-c3cccnn3)no2)CC1			inactive
CC(=O)NC1CC2(CCN(C(=O)CCC(=O)O)CC2)c2ccccc21 (stereo not drawn)	2.38%		
Cc1ncccc1C(=O)N1CC2CC(C1)[C@H]1CCCC(=O)N1C2 (stereo partly drawn)	-0.593%		
Cc1cccc(-c2noc([C@@H]3Cc4nc[nH]c4CN3C(=O)CCC(=O)O)n2)c1	-4.77% [at 174 µM]		
Cc1ccccc1NC(=O)Nc1ccnn1C1CCN(C(=O)CCN)CC1	-3.4%		
Cc1c[nH]c(CN2CCCC(CCc3ccc(F)cc3F)C2)c(C)c1=O (stereo not drawn)		50.1 µM (active)	
O=C1CCCN1CCCN1C(=O)[C@@H]2C[C@@H](O)CN2C2(CN(C3CCOCC3)C2)C1=O	-0.373% [at 174 µM]		
COCCN1CCC2(CCC1=O)CCN(C(=O)Nc1cc(Cl)ccc1C)CC2	-17.5%		
COCC(=O)Nc1ccc([C@@H](O)[C@H]2COCC(=O)N2Cc2ccc(C(F)(F)F)cc2)cc1	-11.3%		
Cc1ccccc1OCC(=O)N1CCC2(CC1)NC(=O)N(Cc1ccccc1)C2=O	-1.63%		
CCc1nc2c(c(-c3ccc(OC)cc3)n1)CCN(CC1CCCCC1)CC2	-2.8%		

SMILES	activity change, negative = cytotoxicity	Potency	outcome
CCCOc1cc(C)c2c(c1C)C[C@H](C(C)C(=O)N1CCOCC1)CC2 (stereo partly drawn)	-17.8% [at 174 µM]		
O=C(NCc1cccnc1)C1CCC(=O)N1C1CCNCC1 (stereo not drawn)	-3.85%		
COC(=O)[C@@H]1C[C@H](NC(=O)c2cc(OC)nc(OC)n2)CN1C	2.76%		
COc1ccc([S+](=O)([O-])c2nnn3c2nc(NC2CCCC2)c2ccccc23)cc1	-9.25%		
O=C1NC(=NC2CCCCC2)C2(CCN([S+](=O)([O-])c3ccccc3)C2)N1c1cccnc1 (stereo not drawn)	3.46%		
CN(C)CCNC(=O)C(C)(C)Oc1nn(Cc2cccc(Cl)c2)c2ccccc12		10 µM (active)	
COc1ccc(-c2cccc(C(=O)NC3CC3)c2)nn1	-28.6% [at 138 µM]		
Cc1cccc(Cn2c(-c3ccc(F)cc3)nc(C)c(CCO)c2=O)c1	-20.2%		
Cc1noc(-c2cccc(OC3CN(C(=O)CN4C(=O)CCC4=O)C3)c2)n1	2.78%		
COc1ccc(C(=O)N2CCN(C(=O)Nc3cccc(OC)c3)C[C@@H]2C(=O)N[C@H]2CCCNC2=O)cc1	4.28%		
O=C(NCCC1COc2ccccc2O1)c1ccc(N2CCCOCC2)nc1 (stereo not drawn)	-4.44%		
CC(C)CNC(=O)C1COC2(CCC(C)CC2)N1C(=O)c1cccc(F)c1 (stereo not drawn)	-12%		
CC(C)(C)c1csc(NC(=O)c2ccc3c(c2)OCCN(C2CCC2)C3)n1		79.4 µM (active)	
COC1C(=O)N(c2cccc(F)c2)C12CCN(C(=O)C1(c3ccccc3)CC1)CC2 (stereo not drawn)	-15.4%		
CN(CC1CCOCC1)C(=O)c1ccc(Cl)cc1			inactive
CC1(C)[C@H](Cc2cc(CC3CCCCC3)on2)C[C@@H]1NC1CCOCC1		31.6 µM (active)	
CSCCNC(=O)c1cc(-c2ccc(Cl)nc2)nc2c1cnn2C	-28.8%		
CN(C)C(=O)c1cccnc1OC1CCN(C(=O)c2ccc(Br)o2)C1 (stereo not drawn)	-2.28%		
COc1ccc(OC2CCN(C(C)=O)CC2)c(C(=O)N(C)Cc2ccc3nccnc3c2)c1	-21.1%		
O=C(NCc1nnc2n1C(C(=O)NC1CC1)CC2)c1ccncc1 (stereo not drawn)	-3.99%		
COc1ccc(-n2nc(C)c([C@H]3C=C[C@@H](OC(=O)Nc4cccc(F)c4)C3)c2C)cc1		28.2 µM (active)	
Cc1cc(C(=O)N2CCC(N3C(=O)C(O)C34CCCCC4)CC2)nn1C (stereo not drawn)	-3.23%		
Cc1nc(N2CCC(NC(=O)C(C)Oc3ccccc3)CC2)cc(C(F)(F)F)n1 (stereo not drawn)	-44.5%		
Cc1cnc(CC2CCN(S(=O)(=O)c3ccc(C#N)cc3)C2)n1Cc1ccccc1 (stereo not drawn)	-19.8%		
CCc1cc(C(=O)N2CCC(Oc3ccccc3)(C(=O)O)CC2)cs1	1.22%		

SMILES	activity change, negative = cytotoxicity	Potency	outcome
COc1ccc(-c2cc(-c3cnc4[nH]ccc4c3)cn3cncc23)cn1		39.8 µM (active)	
O=C(c1cccc(F)c1)N1CCC(CCOc2ccc(F)cc2)C1 (stereo not drawn)		39.8 µM (active)	
O=c1n(CCN2CCN([S+](=O)([O-])c3cccs3)CC2)nc2n1CCCC2	-21.4%		
CCCN(CC1CCOC1)C(=O)Nc1ccccc1C(F)(F)F (stereo not drawn)	-7.03%		
COc1ccccc1Oc1ncccc1CNC(=O)c1ccc2n[nH]nc2c1	-16%		
COc1cncc(-c2cccc(COc3ccc4c(cnn4CC[S+](C)(=O)[O-])c3)c2)c1		56.2 µM (active)	
O=C(NCC1CCN(c2cc(-c3ccc(Cl)cc3)[nH]n2)CC1)c1ccc2nc[nH]c2c1		35.5 µM (active)	
O=C1Nc2ccc(-c3ccccc3F)cc2C(=O)N2CCN(C(=O)c3cccs3)C[C@H]12	-25.5%		
COCCCNC(=O)N1CCC(Cc2noc(-c3ccncc3)n2)C1 (stereo not drawn)	-18.9%		
COc1ccccc1-c1cc(C(=O)N(C)C)nc2c1cnn2C	3.84%		
COc1nccnc1NC1CCN(C(=O)CCc2ccccc2)CC1	-22.2%		
CCN1CCc2[nH]cnc2C12CCN(C(=O)C1CCc3ccccc3C1)CC2 (stereo not drawn)	-24.9%		
Cc1cc(C(=O)N2CC[C@@H]3CN(Cc4ccccc4)[C@@H]3C2)nn1C	3.88%		
O=C(NC1CCCC1)NC1CCN(c2ccc3nnc(-c4ccccc4)n3n2)CC1	-31.4%		
O=C1Cc2c(-c3ccc(CO)cc3)n[nH]c2CN1CC1CCOCC1		79.4 µM (active)	
CC(=O)NC[C@@H]1C=C(C)[C@H](CC(=O)N2CCCC2)C[C@H]1C(C)C	3.57% [at 174 µM]		
Cc1ccc(CN2CCNC(=O)C2CC(=O)NC2(CO)CCCC2)cc1 (stereo not drawn)	-0.757%		
COc1ccc(-c2ccc3c(c2)C(=O)N2CCN(C(=O)CC(C)(C)C)C[C@@H]2C(=O)N3)c(OC)c1	-6.29%		
CN(C)C[C@@H]1CN(C)C[C@H]1NC(=O)c1cnn(C)c1	-4.02%		
CC(=O)NC(C)c1nnc2n1CCN([S+](=O)([O-])c1ccccc1)C2 (stereo not drawn)	-19%		
NCC(=O)N1Cc2ccccc2CC2(CCCCN2CC2CCOCC2)C1 (stereo not drawn)	-0.121%		
COCCN1C(=O)CS(=O)(=O)C12CCN(C(=O)c1ccc(OC)cc1)CC2	-5.73%		
COc1ccccc1C(=O)N1CCC2(C1)C(=NC1CCCCC1)NC(=O)N2c1cccnc1 (stereo not drawn)			inactive
